The structures appear in SMILES notation. “And” between values parts separate entries of the source, which are not always exact repeats. Identical values can stand only once. Inconclusive results are not listed. The source made the active and inactive calls. The call rests on the fitted dose curve; in most records, active means well fitted cell-killing curve with a large enough effect in the repeat runs; inconclusive means weak or mixed curves; inactive means flat fitted curve, though single readings scatter.
On the % scale 0 is the no-effect control and ±100 the full control effect; potency means the concentration at half of the fitted maximal effect.

This experiment in a line: qHTS assay to identify small molecule antagonists of the estrogen related receptor (ERR) signaling pathway from Tox21 library - cell viability counter screen (AID 1224834). Further: nearly all actives have a fitted effect of over 30% in size. The conditions noted are these: ERR reporter cells viability, CellTiter-Fluor, 17.5 h; series mostly up to 92.4 µM; viability change, negative = cytotoxic: at the top concentration. The essentials:
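CellTiter-Fluor fluorescence measured; ERR cells; 17.5 h compound incubation at 37 C; 30 min reagent step.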
For orientation: In qHTS, concentration-response curves come from the screen itself.
For `CCC(Cl)C(Cl)C(Cl)CC(Cl)C(Cl)C(C)Cl` (stereo not drawn), the “viability change, negative = cytotoxic” value was -3.81% (inactive).
As for `[Cl][Au]([Cl])[Cl]`, the Potency is 27.3 µM (active).
On the same count and under the same terms, as for `CCCCCCCCCOC(=O)c1ccc(O)cc1`, the figure is 53.7 µM (active).
With `CSc1cnc(C)cn1`, the “viability change, negative = cytotoxic” value was 2.97% [at 240 µM] (inactive).
Same read-out and setting: as for `CC1=NC(C)OC1C` (stereo not drawn), the figure is 0.182% (inactive).
As for `C=CC(=O)OCC(CO)(COCC(COC(=O)C=C)(COC(=O)C=C)COC(=O)C=C)COC(=O)C=C`, the Potency is 4.8 µM (active).
Still for that read-out and setting: as for `CN1CCN(CCC(=O)N2c3ccccc3Sc3ccc(C(F)(F)F)cc32)CC1`, the figure is 29.8 µM (active).
Regarding `COc1cc(-c2ccc(N=C=O)c(OC)c2)ccc1N=C=O`, the “viability change, negative = cytotoxic” value was 4.58% [at 42.5 µM] (inactive).
As to `Oc1c(Cl)cc(Cl)c2cccnc12`, the Potency was 13.3 µM (active).
For `Nc1ccccc1O`, the Potency was 60.3 µM (active).
As for `O=C1CCCCCN1SSN1CCCCCC1=O`, the “viability change, negative = cytotoxic” value is 1.58% (inactive).
For the molecule `C=CC(=O)OCC(CO)(COC(=O)C=C)COC(=O)C=C`, the Potency was 6.88 µM (active) and 13.7 µM (active).
For `Cc1cc(O)c(Cl)c(C)c1Cl`, the “viability change, negative = cytotoxic” value was -3.63% (inactive).
Take `Oc1ccc(N=Nc2ccccc2)cc1`: the Potency was 49.2 µM (active).
On the same count and under the same terms, the value for `O=C(Nc1cccc([N+](=O)[O-])c1)c1cc2ccccc2cc1O` was 4.33 µM (active); that for `NNc1nc(-c2ccccc2)cs1` was 7.05 µM (active).
Turning to `CN(C/C=C/C#CC(C)(C)C)Cc1cccc2ccccc12`, the “viability change, negative = cytotoxic” value was 0.642% [at 42.5 µM] (inactive).
As to `CCCCCOc1ccccc1/C(=C\SC)n1ccnc1`, the Potency is 29.8 µM (active).
Still for that read-out and setting: as for `C=C(C)C(=O)OCC(O)COc1ccc(C(C)(C)c2ccc(OCC(O)COC(=O)C(=C)C)cc2)cc1` (stereo not drawn), the figure is 48.6 µM (active); as for `CCCCCCCC/C=C\CCCCCCCCOCCO`, 35.5 µM (active).
As for `CC[C@H]1O[C@]2(CC[C@@H]1C)C[C@@H]1C[C@@H](C/C=C(\C)C[C@@H](C)/C=C/C=C3\CO[C@@H]4[C@H](O)C(C)=C[C@@H](C(=O)O1)[C@]34O)O2`, the Potency was 60.6 µM (active).
In the case of `Cc1cc2c(cc1C(F)(F)F)N(C(=O)Nc1ccc(Oc3cccnc3C)nc1)CC2`, the Potency was 15.6 µM (active).
Same read-out and setting: the value for `Oc1cccc(-c2c3nc(c(-c4cccc(O)c4)c4ccc([nH]4)c(-c4cccc(O)c4)c4nc(c(-c5cccc(O)c5)c5ccc2[nH]5)CC4)C=C3)c1` was 10.6 µM (active); that for `CC(C)(C)NC(=O)[C@@H]1C[C@@H]2CCCC[C@@H]2CN1C[C@@H](O)[C@H](Cc1ccccc1)NC(=O)[C@H](CC(N)=O)NC(=O)c1ccc2ccccc2n1` was 24.7 µM (active).
As to `CCCCN(CCCC)C(=O)N(CCCC)CCCC`, the “viability change, negative = cytotoxic” value was 5.66% (inactive).
As for `CC(NN)c1ccccc1` (stereo not drawn), the viability change, negative = cytotoxic was 6.9% [at 19 µM] (inactive).
Take `CCN(Cc1cccnc1)C(=O)c1cccc(Cl)c1[C@]1(C)C(=O)N(Cc2ccc(OC)cc2OC)c2ccc(Cl)cc21`: the Potency is 28.6 µM (active).
Still for that read-out and setting: as for `N/C(=N\N=C\c1ccc(Cl)cc1)N/N=C/c1ccc(Cl)cc1`, the figure is 33.5 µM (active).
As for `COC(=O)c1cc(Cl)ccc1OC`, the “viability change, negative = cytotoxic” value is 5.09% [at 42.5 µM] (inactive).
In the case of `C=C(C)C(=O)OCC[N+](C)(C)C`, the “viability change, negative = cytotoxic” value is -3.63% (inactive).
On the same count and under the same terms, the value for `CC(C)(C)C1CCC(CC2=C(O)c3ccccc3C(=O)C2=O)CC1` (stereo not drawn) was -0.528% [at 42.5 µM] (inactive).
On to `O=C1c2c(O)ccc(Nc3ccc(CCO)cc3)c2C(=O)c2c([N+](=O)[O-])ccc(O)c21`, for which the Potency is 38.6 µM (active).
As for `Clc1ccc2cc3ccccc3cc2c1`, the “viability change, negative = cytotoxic” value is 0.0316% (inactive).
